Assay results from PubChem BioAssay AID1347414 (National Center for Advancing Translational Sciences (NCATS), 2020).
Records with an inconclusive call do not appear. A number with no mark means an inactive call. Calls of active or inactive are those of the source. The call rests on the fitted dose curve; in most records, active means well fitted inhibition curve with a large enough effect; inconclusive means small, poorly fitted or top-dose-only effect; inactive means no such curve, though single readings can be large or run the other way.

Assay: qHTS to identify inhibitors of the type 1 interferon - major histocompatibility complex class I in skeletal muscle: Secondary screen by immunofluorescence; further: nearly all actives have a fitted effect of over 70% in size;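 on activity change, negative = inhibition: digitonin at 100 µM served as the cytotoxic control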
Settings: C25cl48 myoblasts, IFN-b induced HLA-ABC immunofluorescence, 24 h; series mostly up to 49.8 µM; activity change, negative = inhibition: at the top concentration
Summary of the method: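 HLA-ABC immunofluorescence, with nuclear and cell-body stains, was quantified by laser scanning cytometry. Read-out followed 24 h of IFN-beta (4.0 ng/ml) stimulation of C25cl48 human myoblasts with compounds titrated 1:3 over 11 points from 50 uM, with ruxolitinib as inhibitor control.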
On the % scale 0 is the no-effect control and ±100 the full control effect; potency means the concentration at half of the fitted maximal effect.

Row | Compound | activity change, negative = inhibition | Potency
1 | CCCCC(=O)O[C@]1(C(=O)CO)[C@@H](C)C[C@H]2[C@@H]3CCC4=CC(=O)C=C[C@]4(C)[C@@]3(F)[C@@H](O)C[C@@]21C | -22.8% | –
2 | Cc1ccc2nc(NCCN)c3ncc(C)n3c2c1 | – | 4.08 µM (active)
3 | Cc1oncc1C(=O)Nc1ccc(C(F)(F)F)cc1 | 10.8% | –
4 | CC[C@H]1CN2CCc3cc(OC)c(OC)cc3[C@@H]2C[C@@H]1C[C@H]1NCCc2cc(OC)c(OC)cc21 | – | 0.129 µM (active)
5 | COc1ncc(Nc2ncc(C(C)N3CCN(S(C)(=O)=O)CC3)cc2-c2nc(C)nc(N)n2)cc1F (stereo not given) | -17.3% | –
6 | CN1CC[C@H](c2c(O)cc(O)c3c(=O)cc(-c4ccccc4Cl)oc23)[C@H](O)C1 | – | 0.102 µM (active)
7 | CC[C@@]1(O)C(=O)OCc2c1cc1n(c2=O)Cc2cc3c(CN(C)C)c(O)ccc3nc2-1 | – | 7.26 µM (active)
8 | CC(C)c1cc(CNc2nc(Nc3cc(C4CC4)[nH]n3)cc(N3CCN(C)CC3)n2)on1 | – | 4.58 µM (active)
9 | NC(=O)c1cnc2[nH]ccc2c1NC1C2CC3C[C@H]1CC(O)(C3)C2 (stereo not given in full) | – | 0.458 µM (active)
10 | CCC(=C/[C@H](C)C/C=C/C(C)=C/[C@@H](C)C(=O)[C@@H](C)[C@H](O)[C@@H](C)C/C(C)=C/C(=O)O)/C=C/[C@@H]1OC(=O)C=C[C@@H]1C | -89.2% | –
11 | COc1ccc(-c2ccc3ncc4c(c3c2)n(-c2ccc(N3CCNCC3)c(C(F)(F)F)c2)c(=O)n4C)cn1 | – | 0.258 µM (active)
12 | CCS(=O)(=O)N1CCN(c2ccc(Nc3ncc(C(N)=O)c(NC4CC4)n3)cc2)CC1 | – | 1.29 µM (active)
13 | C[C@H](NC(=O)/C(C#N)=C/c1cccc(Br)n1)c1ccccc1 | – | 20.5 µM (active)
14 | N#CCC1(n2cc(-c3ncnc4[nH]ccc34)cn2)CN(C2CCN(C(=O)c3ccnc(C(F)(F)F)c3F)CC2)C1 | – | 1.29 µM (active)
15 | Cc1ccc(NC(=O)NCc2ccc3c(c2)CN(C2CCC(=O)NC2=O)C3=O)cc1Cl (stereo not given) | – | 0.0081 µM (active)
16 | CS(=O)(=O)N1CCC(NC(=O)c2[nH]ncc2NC(=O)c2c(Cl)cccc2Cl)CC1 | – | 1.45 µM (active)
17 | CC[C@@]1(O)C(=O)OCc2c1cc1n(c2=O)Cc2c-1nc1ccccc1c2/C=N/OC(C)(C)C | – | 3.24 µM (active)
18 | Cc1cc(Nc2cc(NC(=O)c3c(Cl)cccc3Cl)ccn2)nc(N)n1 | – | 2.05 µM (active)
19 | Cc1ccc(C(N)=O)cc1Nc1nccc(-c2cn(C(C)C)c3cnccc23)n1 | – | 3.33 µM (active)
20 | O=C(Nc1nc2cccc(-c3ccc(CN4CCS(=O)(=O)CC4)cc3)n2n1)C1CC1 | – | 1.82 µM (active)
21 | O=C1CN2Cc3c(ccc(Cl)c3Cl)N=C2N1 | 7.02% | –
22 | CC(C)c1nn(-c2c(Cl)cccc2Cl)c2nc(Cc3ccc(OCCO)cc3)[nH]c(=O)c12 | – | 0.0229 µM (active)
23 | C[C@H]1C[C@@H]2[C@H]([C@@H](O)C[C@@]3(C)[C@H]2CC[C@]3(O)C(=O)CO)[C@@]2(C)C=CC(=O)C=C12 | -26.3% | –
24 | CN(C)c1ccc(C(=O)NCCCCCCC(=O)NO)cc1 | – | 0.647 µM (active)
25 | CCc1cc(C(N)=O)ccc1-n1nc(C(C)C)c2c(-n3cnc(-c4cnn(C)c4)c3)ccnc21 | – | 0.258 µM (active)
